Most compounds without a hit are left out; they make up all but 2.8% or so of the library.
KDM5B inhibitor: inhibitors of human KDM5B histone demethylase; Q9UGL1; KDM5B demethylase, FDH-coupled NADH fluorescence (FDH is formaldehyde dehydrogenase); 220,000 tested, 2.6% active; Potency, µM (series often up to 57.7 µM), actives largely listed as inhibitors; active means well fitted inhibition curve with a large enough effect; inconclusive means small, poorly fitted or top-dose-only effect; inactive means no such curve, though single readings can be large or run the other way; further: potency means the concentration at half of the fitted maximal effect; 0% is about no effect; nearly all actives have a fitted effect of over 70% in size
Target sequence (Q9UGL1 whole entry, looked up): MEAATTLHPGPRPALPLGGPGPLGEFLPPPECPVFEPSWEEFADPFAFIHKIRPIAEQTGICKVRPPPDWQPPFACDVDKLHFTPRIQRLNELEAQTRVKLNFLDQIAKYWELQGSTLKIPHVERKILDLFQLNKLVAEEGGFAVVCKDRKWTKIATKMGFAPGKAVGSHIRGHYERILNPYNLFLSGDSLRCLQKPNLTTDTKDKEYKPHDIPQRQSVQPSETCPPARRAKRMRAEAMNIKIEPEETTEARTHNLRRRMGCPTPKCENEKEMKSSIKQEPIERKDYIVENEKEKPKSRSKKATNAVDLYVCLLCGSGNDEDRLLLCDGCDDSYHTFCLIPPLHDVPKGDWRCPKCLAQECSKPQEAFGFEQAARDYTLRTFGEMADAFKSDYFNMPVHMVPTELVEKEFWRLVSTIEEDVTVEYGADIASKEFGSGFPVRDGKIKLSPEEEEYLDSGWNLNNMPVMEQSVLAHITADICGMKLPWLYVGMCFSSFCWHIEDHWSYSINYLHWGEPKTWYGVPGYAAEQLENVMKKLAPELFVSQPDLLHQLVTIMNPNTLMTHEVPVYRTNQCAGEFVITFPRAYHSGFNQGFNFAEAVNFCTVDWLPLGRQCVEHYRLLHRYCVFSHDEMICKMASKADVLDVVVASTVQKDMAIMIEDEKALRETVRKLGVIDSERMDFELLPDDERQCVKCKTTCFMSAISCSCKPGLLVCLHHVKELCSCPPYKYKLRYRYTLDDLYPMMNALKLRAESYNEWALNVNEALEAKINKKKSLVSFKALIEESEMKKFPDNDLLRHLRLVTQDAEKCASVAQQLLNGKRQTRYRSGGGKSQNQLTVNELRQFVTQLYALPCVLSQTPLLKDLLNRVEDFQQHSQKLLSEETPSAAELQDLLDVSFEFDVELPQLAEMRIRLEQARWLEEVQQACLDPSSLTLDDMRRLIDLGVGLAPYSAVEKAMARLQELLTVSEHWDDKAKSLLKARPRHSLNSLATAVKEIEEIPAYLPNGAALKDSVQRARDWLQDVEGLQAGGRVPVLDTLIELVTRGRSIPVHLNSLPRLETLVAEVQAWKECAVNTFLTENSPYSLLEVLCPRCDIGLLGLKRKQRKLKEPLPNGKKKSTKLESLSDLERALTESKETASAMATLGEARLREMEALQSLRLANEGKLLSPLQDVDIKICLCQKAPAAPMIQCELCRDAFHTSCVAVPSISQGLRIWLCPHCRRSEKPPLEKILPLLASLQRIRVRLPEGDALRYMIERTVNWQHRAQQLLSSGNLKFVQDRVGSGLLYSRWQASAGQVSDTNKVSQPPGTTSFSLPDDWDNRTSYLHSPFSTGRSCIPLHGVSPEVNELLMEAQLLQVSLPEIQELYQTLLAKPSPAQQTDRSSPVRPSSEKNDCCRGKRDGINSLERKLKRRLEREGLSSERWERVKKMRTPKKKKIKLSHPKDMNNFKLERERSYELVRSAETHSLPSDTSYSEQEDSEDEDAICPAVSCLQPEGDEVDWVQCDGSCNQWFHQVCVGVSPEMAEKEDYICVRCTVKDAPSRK
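Coupled FDH/NAD⁺ fluorescence readout. KDM5BΔAP 200 nM final; compound titration, 10 min RT preincubation; substrate mix 12.5 µM H3K4me3, 25 µM 2-OG, 50 µM Fe(II), 100 µM ascorbate, 0.25 mM NAD⁺, 0.25 U/mL FDH; ΔRFU over 30 min.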
IP6K1 inhibitor: inhibitors of human IP6K1. Q92551. IP6K1 kinase, ADP-Glo luminescence, 2 h; active compounds read low. activity change, % (series mostly up to about 58 µM). 140,000 tested, 0.81% active. AID 1645851; in the data active means activity change below about -25%; further: on the % scale 0 is the no-effect control and ±100 the full control effect
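ADP-Glo luminescence measures ADP made by human IP6K1 during a 2 h RT reaction with ATP/IP6 (mix at 1.3 mM/130 uM); top library doses 57.5 and 19.1 uM final.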
* hit, by the source's call; i = inactive; ? = inconclusive; . = no result shown.

SMILES	KDM5B inhibitor	IP6K1 inhibitor
CN(C)c1ccc2ncc(Nc3ccccc3Cl)n2n1	35µM*	-11
COc1ccccc1-c1ccnc(N[C@H]2CO[C@H]3[C@@H]2OC[C@@H]3NC(=O)CCC(=O)O)n1	?	-4
C#CCNC(=O)c1nc2cccnc2n(CC(C)C)c1=O	.	15
CCCCCn1nc(C(=O)Nc2nc(C)c(C(C)=O)s2)c2ccccc2c1=O	i	.
COc1ccccc1-c1ccc(CN2CCC(NC(=O)c3ccccc3F)C2)cc1 (stereo unspecified)	.	13
CCCNC(=O)CNC(=O)c1cc2ccc(OC)cc2nc1C	i	.
O=C(NCCc1ccc(Cl)cc1)c1nc(-c2ccc(F)cc2)c2cnccn12	32µM*	5
Cc1nnc(NC2CC(c3cc(=O)[nH]c(C4CC4)n3)C2)c2ccccc12 (stereo unspecified)	i	8
CC1=C[C@@H](CN2CCN(c3ccccn3)CC2)[C@H](C(C)C)C[C@H]1Cc1nnc(-c2ccc(C)cc2)o1	?	-6
O=C(c1nnc(CNCc2cccc(F)c2)n1-c1cccnc1)N1CCC[C@@H]1C(c1ccccc1)c1ccccc1	i	1
Cn1c(C(=O)NCCNC(=O)C2CCCCC2)cc2ccccc21	i	.
c1cncc(CN2CCC[C@H]2c2nc(-c3ccnc(N4CCCC4)c3)no2)c1	35µM*	9
COc1ccc(CC(=O)N2CCCC(C(=O)N3CCC(c4ccccc4)CC3)C2)cc1 (stereo unspecified)	.	-9
Cc1cc(C)c(CNC(=O)c2nc(-c3cncnc3)cc3c2ccn3C(C)C)c(=O)[nH]1	32µM*	-1
Cn1nc(C(=O)NC2CCc3nn(CC4CC4)c(=O)n3CC2)c2ccccc21 (stereo unspecified)	28µM*	-5
Cc1ccc2nc(C3CCN(Cc4ccc(-c5cccs5)cc4)CC3)[nH]c(=O)c2c1	28µM*	-1
C1=C(c2cc(-c3cccc4[nH]ccc34)cn3cncc23)CCOC1	25µM*	-9
COc1ccccc1C1=NS(=O)(=O)N(C)C(C(=O)N2CCN(C)CC2)=C1	i	.
CCn1c2ccccc2c2cc(CN3CCN(Cc4ccc(Cl)cc4)CC3)ccc21	?	-20
c1cc(CN2CCc3c(sc4ncnc(N5CCCC5)c34)C2)ccn1	25µM*	-8
CCCOC1CCCN(C(=O)c2ccc3nc(-c4ccc(F)cc4)cn3c2)C1 (stereo unspecified)	28µM*	27
CN1c2cccnc2CN(CC2CCCCC2)CC[C@H]1CO	28µM*	-4
CCCCCNC(=O)NCCc1c[nH]c2ccccc12	i	.
CN1CCN(Cc2cn3c(=O)n(C)cc(-c4ccccc4F)c3n2)CC1	i	4
NS(=O)(=O)c1ccc(CNC(=O)c2ccccn2)cc1	i	.
SMILES	KDM5B inhibitor	IP6K1 inhibitor
CCN(CC)C(=O)c1cn(CCC#N)nc1-c1cccc(Cl)c1	i	.
O=C(NCCC1CCN(C(=O)Nc2cc(F)ccc2F)CC1)c1ccccc1F	.	9
CC(NC(=O)COc1ccc(Br)cc1)c1nc2ccccc2[nH]1 (stereo unspecified)	i	.
COC(=O)[C@@H]1Cc2c([nH]c3ccccc23)[C@H]2C[C@@H](NCCNC(C)=O)C[C@@H](c3ccccc3F)N21	?	-12
O=c1oc2ccccc2c(NC2CCCCC2)c1NS(=O)(=O)c1ccc(Cl)s1	i	.
O=C(c1ccc(-c2ncc3cnc(C4=CCOCC4)cn23)cc1)N1CC[S+](=O)([O-])CC1	35µM*	-12
CS(=O)(=O)N1CCC(Cc2ccc(CN3CCCCC3)cc2)CC1	.	14
CCC(C)(C)C1CCC(NC(=O)CNC(=O)CNC(C)=O)CC1 (stereo unspecified)	i	.
Cn1c(=O)c2c(nc(N3CCN(c4ccccn4)CC3)n2Cc2cccc(Cl)c2)n(C)c1=O	i	.
CC(C)c1nc2cc(NC(=O)c3ccc(=O)[nH]n3)ccc2o1	i	.
CC1CCN(CC2CCCN(S(=O)(=O)c3ccc(F)cc3)CC2)CC1 (stereo unspecified)	i	0
Cc1cn2nc(C(=O)NCc3ccccc3Cl)cc2c(N2CCSCC2)n1	?	-12
CCn1cc(CCC(=O)NCc2ccccc2OC)c2ccccc21	?	27
COC(=O)C1=C(C)N(c2ccc(C)c(C)c2)C(=S)NC1c1ccsc1 (stereo unspecified)	i	.
COc1ccc2c(c1)CCCN2C1CNC1	126µM*	-12
CS(=O)(=O)Nc1cc(-c2noc([C@@H]3CCCN3Cc3ccccc3)n2)ccn1	?	-10
O=C(COC(=O)c1cccc(C(F)(F)F)c1)c1cccc([N+](=O)[O-])c1	i	.
Cc1ccc(-c2ncc(NC(=O)c3cc(F)ccc3F)cn2)cc1	28µM*	1
CC(=O)N1CCC(N2C[C@@H]3C[C@H](C2)c2ccc(-c4ccccc4CN(C)C)c(=O)n2C3)CC1	?	0
CC(C(=O)N(C)Cc1ccccc1)N(c1ccccc1)S(C)(=O)=O (stereo unspecified)	i	.
CCCCCOc1ccccc1C(=O)NCCCCCC(=O)O	i	.
Cc1ccc(C)c(N2CCN(C(=O)c3ccc4c(c3)nc3n4CCCCC3)CC2)c1	i	.
COc1nc2c(cc1CNC(=O)CC1CCCCC1)C(=O)N(C1CCCC1)C2	i	2
Cc1ccc(CSCC(=O)NCc2ccc3c(c2)OCO3)cc1	i	.
COc1ccc(-c2ccnc(N[C@H]3CO[C@H]4[C@@H]3OC[C@H]4OCC(=O)N(C)C)n2)cc1	35µM*	2
SMILES	KDM5B inhibitor	IP6K1 inhibitor
COc1ccc(C(=O)Nc2ccc(-c3noc([C@@H]4CCCN4CC4CCCCC4)n3)cn2)cc1	32µM*	-3
Cc1ccccc1CN1CCC2(CC1)Cc1ccccc1CNC2=O	i	15
COc1ccc(-c2c(NC(=O)c3ccccc3)oc3ccc(Cl)cc3c2=O)cc1OC	i	.
Cc1nc2cc(F)ccc2cc1C(=O)NCC1COc2ccccc2O1 (stereo unspecified)	i	.
O=C(NCCc1ccc(F)cc1)C(=O)NCC(c1cccs1)S(=O)(=O)c1ccc(F)cc1 (stereo unspecified)	i	-3
Cc1ccc(-c2ccc3nnc(CNC(=O)c4cc(Cl)ccc4F)n3n2)cc1	28µM*	-1
Cc1cc(C)cc(NC(=S)N[C@H]2CO[C@H]3[C@@H]2OC[C@H]3OC(=O)NC2CCCCC2)c1	i	3
CCCN(CCO)CC(=O)NC(CC)CC	i	.
Cn1cc(-c2cccc(CCOc3cnc4c(ccn4CC(=O)O)c3)c2)cn1	40µM*	-16
Cc1ccc(NC(=O)Cn2c(=O)c3c(C)cc(C)nc3n(-c3ccccc3)c2=O)c(Cl)c1	i	.
COc1ccccc1-c1nc(C(=O)NCc2ccc(F)cc2)n2ccccc12	79µM*	-18
Cc1nn2c(c1-c1ccccc1C(N)=O)N(C(=O)c1ccccc1)CCC2	i	11
c1ccc(CCc2noc(-c3ccc(NCCN4CCCC4)nc3)n2)cc1	?	16
Cc1ccsc1C(=O)N1CCCn2cc(-c3ccccc3)nc21	i	-6
COc1ccc(-c2ccnc(-c3nnc(C)n3C(C)C)c2)cc1OC	35µM*	-7
O=C(NCCc1ccc(Cl)cc1)c1nc(-c2ccc(Cl)cc2Cl)c2cnccn12	56µM*	-15
CC(C)(CC(=O)O)CC(=O)N[C@H]1C[C@H]2C(=O)Nc3ccccc3C(=O)N2C1	?	-4
Cc1cccc(NC(=O)N2CCc3c(c4ccccc4n3C)C2)c1C	22µM*	-7
COc1ccc(C(CC(=O)N(C)C)c2ccccc2)cc1 (stereo unspecified)	i	15
Cc1ccc(CN2CCc3nc(Nc4ccc5c(c4)OCCO5)ncc3C2)cc1	i	-10
